# From PubChem BioAssay
# CHO-K1 Ca ag: M1 agonist counterscreen hit in parental CHO-K1 cells; activation, % at 3 µM; Fluo-8 calcium fluorescence; scaled to maximal ATP response, vehicle zero; actives 0.48% (n = 360,000); in the data active = activation above about 15%;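 note: untransfected CHO-K1 host cells lacking M1 receptor as counterscreen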
# M1 PAM: positive allosteric modulators of human M1 muscarinic receptor. CHO-K1 hM1, Fluo-8 calcium fluorescence, ACh EC20; 0% = ACh EC20, 100% = maximal ACh. activation, % at 3 µM. P11229. actives 0.088% (n = 360,000); in the data active = activation above about 19%, passing the limit was not always enough
# Target sequence (P11229 whole entry, looked up): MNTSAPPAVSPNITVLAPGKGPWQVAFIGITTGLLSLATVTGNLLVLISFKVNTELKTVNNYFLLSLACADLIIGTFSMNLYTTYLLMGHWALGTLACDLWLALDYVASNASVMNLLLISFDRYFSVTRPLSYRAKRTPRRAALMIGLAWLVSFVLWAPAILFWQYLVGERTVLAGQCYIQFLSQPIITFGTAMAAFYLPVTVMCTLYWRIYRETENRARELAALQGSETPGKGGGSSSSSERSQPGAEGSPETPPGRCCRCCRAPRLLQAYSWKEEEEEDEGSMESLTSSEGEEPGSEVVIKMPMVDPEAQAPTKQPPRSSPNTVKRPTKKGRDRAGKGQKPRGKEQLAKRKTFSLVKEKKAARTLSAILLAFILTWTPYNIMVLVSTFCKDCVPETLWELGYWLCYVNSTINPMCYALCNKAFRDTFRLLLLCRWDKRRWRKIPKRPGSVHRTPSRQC
# CHRM1 agonist: agonists of human M1 muscarinic receptor | P11229 | CHO-K1 hM1, Fluo-8 calcium fluorescence, agonist mode; 0% DMSO, 100% acetylcholine EC100 | activation, % at 3 µM | actives 0.33% (n = 360,000) | AID 588814;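 active = activation above the run's mean compound activation plus 3 SD, cut at about 16% in these data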;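 note: peak over basal fluorescence ratio within a 140 s kinetic read after compound addition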
# M1 PAM parental: counter-screen for M1 PAMs: effect in parental CHO-K1 cells; ATP EC20, Fluo-8 calcium fluorescence; 0% at ATP EC20, 100% at ATP max; activation, % at 3 µM; actives 0.02% (n = 360,000); AID 602247;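 active = activation above the run cutoff, the mean activation of all test compounds plus 3 SD, cut at about 40% in these data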;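 note: peak over basal fluorescence ratio in a 140 s read after ATP addition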
# CHRM1 antagonist: antagonists of human M1 muscarinic receptor | P11229 | CHO-K1 hM1, Fluo-8 calcium fluorescence, ACh EC80 antagonist | inhibition, % at 3 µM | actives 1.3% (n = 360,000) | AID 588852;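 active = percent inhibition above its own plate's cutoff, namely the mean of that plate's compound wells plus 3 SD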;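 note: peak over basal fluorescence ratio during 140 s after agonist addition; 0% = ACh EC80 plus DMSO and 100% = DMSO alone without agonist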
# CHO-K1 Ca antag: counter-screen for M1 antagonists: effect in parental CHO-K1 cells; ATP-induced calcium, Fluo-8 fluorescence; inhibition, % at 3 µM; actives 0.6% (n = 360,000); AID 602250;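 active = inhibition above a per-plate cutoff, the plate's mean sample inhibition plus 3 SD, cut at about 24% in these data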;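 note: 0% = DMSO plus EC80 ATP and 100% = DMSO alone without ATP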
# The depositor's hits bear a star; nt = no result given. Sampled rows, rich in hits. Any-hit rate of the full collection: about 2.3%.
SMILES,CHO-K1 Ca ag,M1 PAM,CHRM1 agonist,M1 PAM parental,CHRM1 antagonist,CHO-K1 Ca antag
O=S(=O)(Nc1nc2ccccc2nc1NCc1ccco1)c1ccccc1,-0.3,3.7,-1.0,-6.3,-3.9,24.5*
Cc1cc(F)ccc1S(=O)(=O)Nc1ccc(C(=O)N2CCCCCC2)cc1,1.1,-11.3,-7.6,1.4,12.3,0.3
CCC(C)C(NC(=O)CCC(=O)OCC(=O)[C@@]1(O)CCC2[C@@H]3CCC4=CC(=O)C=C[C@]4(C)C3[C@@H](O)C[C@@]21C)C(=O)O (stereo not given in full),0.5,2.1,-2.9,-10.1,-5.5,5.2
O=C(NC1CCCCCC1)c1ccc([N+](=O)[O-])s1,1.0,0.8,-5.2,-4.5,-5.9,-4.1
O=Cc1c[nH]c2ccc(NC(=O)OCc3ccccc3)cc12,-0.9,9.9,1.8,-28.1,1.9,28.9*
CC1CCCN(CC(O)CN2CCN(CC(O)CN3CCCC(C)C3)C(C)C2)C1 (stereo not given),0.7,8.8,-8.0,17.1,-20.3,-13.2
CC1(C)CC(=O)c2c(O)cc(OCC(=O)Nc3ccc(S(N)(=O)=O)cc3)cc2O1,2.9,1.1,-5.5,7.2,-7.7,3.3
Cc1ccccc1C(=O)N1CCC(C(=O)NC(C)c2ccc(-n3ccnc3)cc2)CC1 (stereo not given),0.2,1.8,-5.9,-15.1,-7.2,6.1
CCN(CC)S(=O)(=O)c1cccc(NC(=S)NC(=O)/C=C/c2ccc(S(=O)(=O)N3CCOCC3)cc2)c1,1.5,-6.7,-5.0,-13.5,14.1,26.6*
CCN(CC(=O)NCc1ccc(Cl)cc1)C(=O)CSc1ccc(Br)cc1,4.5,-0.2,-2.5,1.8,2.7,-1.1
CCOC(=O)c1ccc(NC(=O)COC)cc1,0.6,5.7,-4.8,18.2,-6.4,-8.6
NCCCCCc1cn(CC(=O)NCCCCCCCCCCC(=O)N2CCNCC2)nn1,0.0,25.4,-9.6,11.0,-22.0,-10.5
Cc1cccc(CS(=O)(=O)Cc2ccc(C(=O)NCc3ccccc3)o2)c1,6.0,6.3,0.2,11.5,-12.7,-12.8
COc1ccc(CN2C(=O)C(CC(=O)NC3CC3)CC(C(=O)N3CCOCC3)=C2C)cc1 (stereo not given),-0.2,-4.2,-2.4,-6.4,-14.7,-3.3
COc1ccc(N2CC(NC(=O)N3CCN(c4ccccc4)CC3)CC2=O)cc1 (stereo not given),16.0*,4.0,-3.2,19.5,-6.0,-5.0
Cc1cc(C(=O)COC(=O)C2=COCCO2)c(C)n1-c1ccc2c(c1)OCO2,3.4,-1.4,-2.4,25.0,-3.8,-13.9
CN1C(=O)C(C)(C)c2cc(S(=O)(=O)N3CCN(c4ccc(F)cc4)CC3)ccc21,1.2,-0.3,-2.1,-4.2,4.2,-3.5
COc1ccc(C[C@@H]2CN3C(=NC[C@@H]3C)N2CCNC(=O)c2ccc(C)c(Br)c2)cc1,0.2,-37.3,-12.9,0.5,40.5*,-6.3
CCOC(=O)C1=C(C)NC(=O)NC1c1ccc(N(CC)CC)cc1 (stereo not given),0.0,-23.8,-12.3,-0.1,30.0*,-2.2
Cc1cc(C(=O)COc2cccnc2[N+](=O)[O-])c(C)n1Cc1cccs1,12.3,-7.0,-3.4,2.5,15.4,3.4
COCCNC(=O)C1CCCN(Cc2ccccc2)CC1 (stereo not given),0.1,5.4,-7.0,9.2,-4.6,-7.1
CC(C(=O)Nc1ccc2c(c1)OCCO2)c1ccc([N+](=O)[O-])cc1 (stereo not given),17.3*,-2.0,41.8*,11.5,6.3,-1.2
CCCCn1c(=O)[nH]c2nc3cc(N)ccc3nc2c1=O,24.4*,-9.7,25.3*,-7.5,22.7,20.5
Cc1ccccc1C(=O)NCC(=O)N1CCN(C/C=C/c2ccccc2)CC1,0.9,-17.5,23.0*,-14.4,33.3*,-7.0
CS(=O)(=O)N1CCc2cc(S(=O)(=O)Nc3ccc4c(c3)OCCO4)ccc21,14.7,-23.6,2.8,2.9,32.8*,-1.1
SMILES,CHO-K1 Ca ag,M1 PAM,CHRM1 agonist,M1 PAM parental,CHRM1 antagonist,CHO-K1 Ca antag
FC(F)(F)c1cc(Cl)c2nc(-c3ccc(Cl)cc3)c(Cc3ccsc3)n2c1,-0.4,nt,nt,-8.6,nt,30.6*
CCOC(=O)C1=C(C)Nc2ccccc2N/C1=N\S(=O)(=O)c1ccc(Cl)cc1,5.4,-14.7,-6.9,-1.2,36.6*,-7.4
CC1(c2nnnn2-c2ccc3c(c2)OCCO3)CCC(=O)N1C1CC1 (stereo not given),0.3,nt,nt,4.0,nt,-18.2
O=C(N1CCN(CCO)CC1)N1c2ccccc2C=Cc2ccccc21,0.1,-14.9,-6.0,27.8,30.7*,-14.5
Cn1c(=O)c2[nH]c(Cc3cccc(O)c3)nc2n(C)c1=O,0.4,5.2,-4.4,11.7,-15.9,-10.7
CCOC(=O)C1CCCN(CC(=O)Nc2c(F)c(F)c(F)c(F)c2F)C1 (stereo not given),-0.2,0.8,9.7,8.5,-2.7,-2.4
CCCCc1nc(SCC(=O)Nc2cccc(Cl)c2)n[nH]1,3.8,6.1,-2.9,17.9,-12.4,-5.5
CCCCC#Cc1cncc(C(=O)NN)c1,18.9*,4.1,3.9,12.0,-6.4,-2.4
O=C(Oc1cccc(Nc2ncnc3ccccc23)c1)c1ccccc1Cl,8.4,-15.2,2.6,0.6,25.0*,24.7*
C=CCn1c(O)c2ccc(C(=O)N=NC(=O)COc3ccc(OC)cc3)cc2c1O,1.5,6.2,-2.5,22.6,-6.2,-2.4
CC(C)N(CCn1c(SCC(=O)N2CC(=O)Nc3ccccc32)nc2ccccc2c1=O)C(C)C,0.1,-22.8,-5.8,3.4,61.5*,-20.1
CCCSc1nnc(NC(=O)Nc2ccc(F)cc2)s1,3.4,-6.1,1.0,-3.3,16.4,24.1*
CC(C)(C)C(=O)/C=c1\[nH]c(=O)/c(=C\c2ccc(C#N)cc2)s1,0.4,12.3,0.5,-7.5,-15.2,25.3*
O=C1C(NS(=O)(=O)c2cccs2)=C(N2CCN(Cc3ccccc3)CC2)C(=O)c2ccccc21,6.8,-13.5,-1.5,-3.4,30.6*,-2.8
Cc1cccc(NC(=O)CSc2nc(=O)n(CCN3CCOCC3)c3c2CCCC3)c1C,0.2,4.7,-3.2,-4.1,-11.1,-6.1
COc1ccc(-c2cc(C(=O)N(C)Cc3nc4ccccc4c(=O)[nH]3)c3ccccc3n2)cc1OC,5.2,-12.1,0.5,12.5,32.6*,-5.5
CCC1(c2ccccc2)NC(=O)N(CC(=O)Nc2cc(S(=O)(=O)N3CCCCCC3)ccc2OC)C1=O (stereo not given),8.8,-6.0,0.3,0.3,32.3*,20.7
Cn1c(CN2CCOCC2)nc2cc(NC(=O)COc3ccccc3)ccc21,2.2,5.6,-7.2,13.1,-2.2,-11.7
